Reference: PubChem BioAssay AID504534 (National Center for Advancing Translational Sciences (NCATS), 2011)
Records with an inconclusive call do not appear. A number with no mark means an inactive call. Calls come from the whole dose curve; as a rule, active = well fitted curve in the direction sought with a large enough effect; inconclusive = small, poorly fitted or top-dose-only effect, or another doubt; inactive = no such curve, though single readings can be large or run the other way.

Experiment: Secondary Assay for Inhibitors of Human Cdc-like kinase 4 (Clk4): HEK-293 Cell Viability Assay;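 note: % of control where 0% means no effect; cytotoxic hits lower the ATP light signal so activity reflects loss of viability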
Details: HEK-293 viability, ATP luminescence (CellTiter-Glo), 24/48 h; series mostly up to 46.1 µM; activity change, negative = cytotoxicity: at the top concentration
Description: NIH Molecular Libraries Probe Production Centers Network [MLPCN] NIH Chemical Genomics Center [NCGC] MLPCN Grant: 1R03MH084827-01 Assay Submitter (PI): Tom Misteli NCGC Assay Overview: Cytotoxicity of the active compounds in the Clk4 screens was assessed using the CellTiter-Glo Luminescent Cell Viability Assay kit (Promega, USA) in the HEK-293 (ATCC) cell line. CellTiter-Glo measures the intracellular ATP present in metabolically active cells using Ultra-Glo as the luciferase to detect ATP levels. In brief, the luciferase in the buffer catalyzes the oxidation of luciferin to oxyluciferin and light which is dependent on ATP. […] Wells treated with various concentrations of cycloheximide (Sigma) and DMSO, and wells with media alone were used as positive and negative controls, respectively. […] [1] http://www.promega.com/tbs/tb288/tb288.pdf
NCGC Assay Protocol Summary: HEK-293 cells were grown in a flask up to 80% confluence. Cells were trypsinized, washed, and resuspended in MEM Eagle + 10% FBS + 1% pen-strep media at a concentration of 120 cells/uL. Five uL/well of cell solution was dispensed into a 1536-well assay plates (Greiner, solid white medium-binding plates) with Aurora Discovery BioRAPTR Flying Reagent Dispenser (FRD; Beckton-Dickenson). Cells were pre-incubated at 37 degree Celsius, 5% CO2 for four hours. Compound and control solutions (23nL) were then transferred to the assay plate using the Kalypsys 1536-pin tool. Assay plates were re- incubated at 37 degree Celsius, 5% CO2. After 24 or 48 hours, five uL of CellTiter Glo detection reagent was added. Luminescence signal was read with Perkin Elmer ViewLux plate reader after 30 min room temperature incubation.

Row | SMILES | activity change, negative = cytotoxicity [%]
1 | O=Cc1ccc(-c2ccc3ncnc(NCc4cccs4)c3c2)o1 | -5.69
2 | CCOC(=O)c1ccc(-c2ccc3ncnc(NCc4ncc[nH]4)c3c2)o1 | -9.91
3 | CCn1cnc(CCN(C)c2ncnc3ccc(-c4ccc5c(c4)OCO5)cc23)c1 | -2.87
4 | CN(CCc1ccco1)c1ncnc2ccc(-c3ccc4c(c3)OCO4)cc12 | -16.2
5 | Cc1nc(C)c(-c2ccc3ncnc(NCc4ncc[nH]4)c3c2)s1 | -19.3
6 | COc1cccc(Nc2ncc3ncc(=O)n(C)c3n2)c1 | -7.13
7 | CCOC(=O)c1ccoc1-c1ccc2ncnc(NCc3ccc(C)o3)c2c1 | -1.84
8 | CCOC(=O)c1ccc(-c2ccc3ncnc(NCc4ccc(C)o4)c3c2)o1 | 7.87
9 | CN(CC1CCCCO1)c1ncnc2ccc(-c3ccc4c(c3)OCO4)cc12 (stereo not given) | 6.87
10 | Cc1cccc(-c2ccc3ncnc(NCc4cccc(F)c4)c3c2)c1 | -6.26
11 | c1nc(NCC2CCCC2)c2cc(-c3ccc4c(c3)OCO4)ccc2n1 | 1.59
12 | CN(Cc1cncn1C)c1ncnc2ccc(-c3ccc4c(c3)OCO4)cc12 | -6.1
13 | c1coc(CNc2ncnc3ccc(-c4ccc5c(c4)OCO5)cc23)c1 | -14
14 | Cc1cccc(-c2ccc3ncnc(NCc4cc(C)cs4)c3c2)c1 | -15.7
15 | Cc1occc1-c1ccc2ncnc(NCCc3cnc[nH]3)c2c1 | -16.7
16 | Fc1cccc(CNc2ncnc3ccc(-c4ccccc4Cl)cc23)c1 | -7.67
17 | Cc1nc(CCN(C)c2ncnc3ccc(-c4ccc5c(c4)OCO5)cc23)cs1 | -17
18 | Cc1csc(CNc2ncnc3ccc(-c4ccc5c(ccn5C)c4)cc23)c1 | -23.1
19 | Cc1csc(CNc2ncnc3ccc(-c4ccc5c(c4)OCO5)cc23)n1 | -28.3
20 | O=C(O)c1ccc(-c2ccc3ncnc(N4CCOCC4)c3c2)o1 | 3.54

Row | SMILES | activity change, negative = cytotoxicity [%]
21 | Cc1cc(CNc2ncnc3ccc(-c4ccc5c(c4)OCO5)cc23)c(C)o1 | -18.2
22 | COc1cccc(-c2ccc3ncnc(NCc4cccc(F)c4)c3c2)c1 | -5.1
23 | CC(O)c1ccc(-c2ccc3ncnc(N4CCOCC4)c3c2)o1 (stereo not given) | 0.411
24 | Cc1csc(CNc2ncnc3cc(-c4ccc5c(c4)OCO5)ccc23)n1 | 0.525
25 | Clc1ccccc1-c1ccc2ncnc(NCc3cccnc3)c2c1 | 11.7
26 | CCOC(=O)c1ccoc1-c1ccc2ncnc(NCCc3cnc[nH]3)c2c1 | 0.328
27 | c1nc(NCc2ccc3c(c2)OCO3)c2cc(-c3ccc4c(c3)OCCO4)ccc2n1 | -9.9
28 | c1nc(NCCc2cnc[nH]2)c2cc(-c3ccoc3)ccc2n1 | 5.81
29 | CN(CC(=O)O)c1ncnc2ccc(-c3ccc4c(c3)OCO4)cc12 | -7.63
30 | C#Cc1cccc(Nc2ncnc3cc(OCCOC)c(OCCOC)cc23)c1 | -11.6
31 | c1nc(NCC2CCOC2)c2cc(-c3ccc4c(c3)OCO4)ccc2n1 (stereo not given) | 4.83
32 | Cn1ccc2cc(-c3ccc4ncnc(NCc5cccc(F)c5)c4c3)ccc21 | -28.4
33 | Cn1cnc(CCNc2ncnc3ccc(-c4ccc5c(c4)OCO5)cc23)c1 | 1.14
34 | c1nc(OCc2cnc[nH]2)c2cc(-c3ccc4c(c3)OCO4)ccc2n1 | 5.34
35 | c1csc(CNc2ncnc3cc(-c4ccc5c(c4)OCO5)ccc23)c1 | -10.7
36 | O=C(O)c1ccc(-c2ccc3ncnc(NCC4CCCO4)c3c2)o1 (stereo not given) | -5.42
37 | Cc1csc(CNc2ncnc3ccc(-c4ccc5c(c4)OCCO5)cc23)c1 | -15.6
38 | CC(Nc1ncnc2ccc(-c3ccc4c(c3)OCO4)cc12)c1ccco1 (stereo not given) | -15.7
39 | c1coc(CCNc2ncnc3ccc(-c4ccc5c(c4)OCO5)cc23)c1 | -10.3
40 | Cc1nc(CNc2ncnc3ccc(-c4ccoc4)cc23)cs1 | 2.4
